Screening data deposited in PubChem BioAssay by National Center for Advancing Translational Sciences (NCATS).
Compounds with a hit are over-represented: about 21% of the library has one in this group of screens.
HCV inhibitor: HCV inhibition; Potency, µM (series often up to 41.8 µM), usual class: inhibitors; 3.4% of 340,000 active; Huh7.5.1 HCVcc-Cre infection, luciferase reporter, 44 h
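Whole-lifecycle infectious HCVcc-Cre system; cells 1,000/well, compound then virus (~0.5 moi) added 4 h after plating, 44 h culture. Luciferase read 15 sec following 15 min substrate incubation, room temp.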
Pf growth 48h: P. falciparum growth inhibition at 48 hours (one generation) | P. falciparum luciferase growth in erythrocytes, 48 h | 5.9% of 310,000 active | Potency, µM (series often up to 28.7 µM), hits mostly inhibitors
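Parasite viability was followed by luminescence of a genomically integrated firefly luciferase. Cultures held 0.1% parasitemia at 2% hematocrit (final), incubated under 5% CO2 at 37 C.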
Pf growth 96h: P. falciparum growth inhibition at 96 hour, primary screen for plastid delayed-death inhibitors; P. falciparum luciferase reporter growth, 96 h; Potency, µM (series often up to 28.7 µM), hits mostly inhibitors; 6.9% of 320,000 active; AID 504834
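Delayed-death screen, second-generation endpoint: infected erythrocytes, 2% hematocrit, 0.05% parasitemia final; 96 hours at 37 C, 5% CO2; luciferase detection reagent; luminescence decrease equals reduced growth.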
Cycloheximide cs: counter-screen for Shiga toxin inhibitors: cycloheximide protein synthesis inhibition; 12% of 300,000 active; max response, %; AID 2314; cell reporter, cycloheximide protein synthesis inhibition counterscreen; in the data active means max response mostly above about 13%, no sharp cut-off; inactive means mostly below about 14%; further: read at 38.3 µM for the half of the compounds with a filed dose
Shiga inhibitor: blocks Shiga toxin action in Vero cells; 9.2% of 290,000 active; AID 2315; Vero cells, Shiga toxin protein synthesis inhibition reporter; inhibition, % at 38.7 µM; in the data active means inhibition mostly above about 28%, no sharp cut-off; inactive means mostly below about 43%
AMA1 RON2 block: disrupts binding of P. falciparum AMA1 to RON2; AlphaScreen AMA1-biotinylated RON2 peptide binding; Potency, µM (top dose mostly 58.2 µM), usual class: inhibitors; 0.2% of 360,000 active; AID 720542; further: nearly all actives have a fitted effect of over 45% in size
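AMA1 (3D7) with his tag at 25 nM final met compounds first, then biotinylated RON2 peptide at 25 nM; detection used donor plus acceptor beads, 10 µg/mL apiece, read by AlphaScreen after 30 min at room temperature.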
Large screens that a line does not name were inactive. Unless noted, the call rests on the fitted dose curve; in most records, active means well fitted curve in the direction sought with a large enough effect; inconclusive means small, poorly fitted or top-dose-only effect, or another doubt; inactive means no such curve, though single readings can be large; an effect the other way counts as inactive or inconclusive.

COC(=O)c1ccc2c(=O)n(CCCN3CCOCC3)c(=S)[nH]c2c1	none
COc1ccccc1NC(=O)Cn1cnc2c(oc3nc4c(cc32)CCCC4)c1=O	Pf growth 48h inconclusive, Pf growth 96h inconclusive
CCCCCCN1C[C@H](n2cc(-c3ccc(F)cc3)nn2)[C@@H](O)C[C@@H]1c1ccc(Cl)cc1	none (no result: HCV inhibitor, Pf growth 48h, Pf growth 96h, Cycloheximide cs, Shiga inhibitor)
COc1ccc(S(=O)(=O)N2CCc3cc(OC)c(OC)cc3C2)cc1	Pf growth 48h 0.828µM
CCCCCCn1cnc2c(oc3nc4c(cc32)CCCC4)c1=O	Pf growth 96h inconclusive, Cycloheximide cs 12
CC[n+]1c(SC)ccc2cc(OC)ccc21	Pf growth 48h 0.738µM
CCOC(=O)c1ccccc1NC(=O)C1CC(=O)N(c2ccccc2)C1 (centres undefined)	Pf growth 96h inconclusive
CC(C)(C)c1nc(NC(=O)Nc2ccccc2)sc1Br	HCV inhibitor inconclusive, Pf growth 48h inconclusive, Pf growth 96h inconclusive, Cycloheximide cs 46, Shiga inhibitor 71
O=C(Cc1n[nH]c(=O)[nH]c1=O)N/N=C/CCc1ccccc1	none
c1cncc(CNc2ncnc3sc4c(c23)CCCC4)c1	HCV inhibitor inconclusive
Cc1cccc(N2CCN(C(=O)c3ccc(NC4=NC5CS(=O)(=O)CC5S4)cc3)CC2C)c1 (centres undefined)	Pf growth 48h inconclusive
NS(=O)(=O)c1ccc(CCNC(=O)c2ccc3ccccc3n2)cc1	Cycloheximide cs 34, Shiga inhibitor 45
Cc1ccc(C)c(OCCCCn2ccnc2)c1	HCV inhibitor inconclusive, Pf growth 96h 13µM (no result: Pf growth 48h)
COC(=O)c1cccnc1-n1c(=O)c2cccnc2n(CC(=O)Nc2ccc(Br)cc2)c1=O	HCV inhibitor inconclusive, Pf growth 48h inconclusive
O=C(Cc1csc(-c2ccccc2)n1)NCc1ccc(F)cc1	HCV inhibitor inconclusive
O=C(Nc1ccc(F)cc1F)c1ccc2ncsc2c1	Cycloheximide cs 63, Shiga inhibitor 97
CC(C)=CCN1CCN(CCC2=C(C)CCCC2(C)C)CC1CCO (centres undefined)	HCV inhibitor inconclusive, Pf growth 48h 13µM
COc1cc(/C=C(\C#N)c2nc3ccccc3o2)ccc1O	Cycloheximide cs 24
Cc1cc(=O)[nH]c(SCC2COC3(CCCCC3)O2)n1 (centres undefined)	HCV inhibitor inconclusive
COC(=O)[C@@]12CCCN1[C@H](c1ccc(-c3ccc(Cl)c(Cl)c3)cc1)[C@H]1C(=O)N(C)C(=O)[C@H]12	HCV inhibitor inconclusive, Pf growth 48h inconclusive, Pf growth 96h inconclusive (no result: Cycloheximide cs, Shiga inhibitor)
CC1CN(C(=O)CSc2nnc(-c3ccncc3)n2-c2ccccc2)CC(C)O1 (centres undefined)	Pf growth 96h 10µM
CC(/C=C1\SC(=S)N(CCC(=O)Nc2nc(C)cs2)C1=O)=C\c1ccccc1	none
O=C(Nc1ccc(F)c(F)c1)c1ccco1	Pf growth 48h inconclusive, Cycloheximide cs 45, Shiga inhibitor 89
Cc1ccc2nc(-c3ccc(NC(=O)C(C)N4C(=O)c5ccccc5C4=O)cc3)sc2c1 (centres undefined)	Cycloheximide cs 93, Shiga inhibitor 51
Cc1nc(C(=O)NNC(=O)c2c(-c3c(Cl)cccc3Cl)noc2C)cs1	HCV inhibitor inconclusive, Pf growth 48h inconclusive, Pf growth 96h inconclusive
Cc1cc(NC(=O)c2c(-c3c(F)cccc3Cl)noc2C)no1	Pf growth 48h inconclusive
Cc1onc(-c2c(F)cccc2Cl)c1C(=O)Nc1nc2ccccc2[nH]1	Cycloheximide cs 59, Shiga inhibitor 60 (no result: Pf growth 48h)
Cc1c(C(=O)N2CCOCC2)sc(NC(=O)c2ccc([N+](=O)[O-])cc2)c1C#N	none
COc1ccc(CCN2C(=NC(C)=O)SC3CS(=O)(=O)CC32)cc1OC (centres undefined)	none
COc1cc(OC)c(OC)cc1/C=C1\CCC(C2CCCC2)C1=O (centres undefined)	HCV inhibitor inconclusive, AMA1 RON2 block inconclusive
COc1ccc(/C=C/c2ccccc2)cc1C1C2C=CCCC2(C)C(=O)N1Cc1ccccc1 (centres undefined)	Cycloheximide cs 49, Shiga inhibitor 115 (no result: HCV inhibitor, Pf growth 48h, Pf growth 96h, AMA1 RON2 block)
